Shown are actives, neighbours in structure and some others; about 4.8% of the full set was active somewhere.
D3 ag: agonists of human D3 dopamine receptor | actives 0.58% (n = 410,000) | AID 652048 | D3R DiscoveRx beta-arrestin cells, luminescence, 90 min | P35462 | max activation, %; in the data active = max activation above about 30%
Target sequence (P35462 whole entry, looked up): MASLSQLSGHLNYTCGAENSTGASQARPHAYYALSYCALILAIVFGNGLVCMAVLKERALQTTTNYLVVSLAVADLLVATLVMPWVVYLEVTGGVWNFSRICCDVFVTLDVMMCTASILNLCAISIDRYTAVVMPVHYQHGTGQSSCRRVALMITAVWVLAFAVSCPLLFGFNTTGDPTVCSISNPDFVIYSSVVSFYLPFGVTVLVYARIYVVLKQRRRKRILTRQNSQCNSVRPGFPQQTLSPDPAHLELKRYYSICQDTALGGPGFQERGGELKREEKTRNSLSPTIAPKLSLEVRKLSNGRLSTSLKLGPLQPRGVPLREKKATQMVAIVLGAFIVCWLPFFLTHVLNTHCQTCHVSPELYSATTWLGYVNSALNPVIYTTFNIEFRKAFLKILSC
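Agonist mode: compounds and dopamine controls were applied to plated cells for 90 min at 37 degrees C after an overnight attachment at 1500 cells/well. Luminescent read-out followed 30 - 60 minutes at room temperature with DiscoveRx detection reagent.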
ATXN2 expr inh: inhibitors of ATXN2 expression; Potency, µM (highest dose often 57 µM), actives largely listed as inhibitors; actives 0.72% (n = 360,000); HEK-293 ATXN2-luciferase reporter, luminescence, 24 h; also: nearly all actives have a fitted effect of over 55% in size
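ATXN2-luciferase reporter cells (luciferase flanked by upstream and downstream ATXN2 gene portions) were treated 24 h at 37 °C with compounds at up to 57 uM. SteadyGlo luminescence gave expression; GF-AFC fluorescence gave viability.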
D3 antag: blocks the human D3 dopamine receptor; D3R cells, DiscoveRx beta-arrestin luminescence, antagonist mode; stronger effect = lower value; max response, negative = inhibition, %; actives 2.5% (n = 360,000); AID 652054; in the data active = max response below about -50%; inconclusive = no clear call, values can overlap the other calls
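Cells plated overnight at 1500 cells/well, then exposed to library compounds with dopamine controls for 90 minutes at 37 degrees C. DiscoveRx reagent added for 30–60 minutes at room temperature; luminescence read, quantitative HTS format.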
HepG2 tox: HepG2 cytotoxicity, counter-screen for TGF-b inhibitors; HepG2 CAGA-GFP viability, ATP luminescence, 18 h; Potency, µM (highest dose often 46.1 µM), hits mostly cytotoxic; actives 0.76% (n = 410,000); AID 588856
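CellTiter-Glo luminescence gave cytotoxicity after 18 hours at 37 degrees C. The cells were HepG2 CAGA-GFP in 1% FBS DMEM, stimulated with 500 pg/mL TGF-beta after compound addition. %Activity was normalised to no-cell wells (complete cell-killing) and DMSO (no toxicity), and curves were fitted and classified.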
ATXN viability: cell viability loss in ATXN counter-screen | actives 0.49% (n = 400,000) | Potency, µM (doses to about 56.7 µM), hits mostly cytotoxic | AID 651635 | S2 cells (HEK-293 line with an ATXN2-luciferase reporter) viability, CellTiter-Fluor protease fluorescence, 24 h; also: nearly all actives have a fitted effect of over 40% in size
TGFb inhibitor: TGF-b pathway inhibition | Potency, µM (series often up to 46.1 µM), usual class: inhibitors | AID 588855 | actives 1.2% (n = 410,000) | HepG2 CAGA-GFP TGF-b/SMAD3 reporter, GFP fluorescence, 18 h; TGF-beta stimulated, 500 pg/mL final; also: nearly all actives have a fitted effect of over 65% in size
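Cell-based qHTS in HEPG2 carrying a CAGA-GFP Smad reporter; compounds added before 500 pg/mL final TGF-beta, 18 h incubation at 37 degrees C, GFP fluorescence quantified per cell by imaging cytometry.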
A number is an active result; . = inactive; ? = inconclusive; / = no result given; ! = not active in a repeat. Unless noted, calls follow the shape of the dose curve; as a rule, active = well fitted curve in the direction sought with a large enough effect; inconclusive = small, poorly fitted or top-dose-only effect, or another doubt; inactive = no such curve, though single readings can be large; an effect the other way counts as inactive or inconclusive.

SMILES | D3 ag | ATXN2 expr inh | D3 antag | HepG2 tox | ATXN viability | TGFb inhibitor
COc1ccc(/C=N/NC(=O)c2ccncc2)cc1CN1CCN(c2ccc(F)cc2)CC1 | . | . | -55 | . | . | ?
CC(C)c1ccc(NC(=O)Nc2nc(C(N)COCc3ccccc3)cs2)cc1 (stereo not given) | . | ? | . | 10µM | ? | 11µM
COc1cccc(Nc2nnc(-c3cc4ccc(O)cc4oc3=O)s2)c1 | . | / | / | . | / | /
Cn1ccc2cc(S(=O)(=O)N3CCC(C(=O)NCCc4ccccc4)CC3)ccc21 | . | . | / | . | . | .
COc1ccc(C(=O)CC(Nc2ccc([N+](=O)[O-])cc2)c2ccc(OC)cc2)cc1 (stereo not given) | . | . | . | . | . | .
Cc1ccc(N(CC(=O)NC(C)(C)C)C(=O)CS(=O)CC(=O)Nc2ccc(F)cc2)cc1 (stereo not given) | . | . | . | . | . | .
O=C(Nc1ccc2c(c1)OCCO2)c1ccc(Cl)c([N+](=O)[O-])c1 | . | . | . | . | . | .
CC1CN(CCCCOc2ccc(Cl)c3ccccc23)CC(C)O1 (stereo not given) | . | . | ? | . | . | 16µM
COc1ccc(Nc2cc(C)nc(NCc3ccccc3)n2)cc1 | . | . | . | . | . | 13µM
Cc1noc(NS(=O)(=O)c2ccc(NC(=O)c3ccc(Br)cc3)cc2)c1C | . | . | / | . | . | .
O=C(NNC(=S)Nc1ccc(Cl)cc1)c1ccccc1OC(F)F | . | ? | . | . | . | 14µM
COc1cccc(CN2CCC3(CCC(CNC(=O)c4ccco4)O3)CC2)c1OC (stereo not given) | / | / | / | / | . | /
CC(C)Oc1ccc(OCCCN2CCCCCC2)cc1 | . | . | -84 | . | . | .
CN(CC(=O)Nc1ccc(Cl)c(C(F)(F)F)c1)C(=O)COc1cccc2cccnc12 | . | / | . | . | . | .
Cc1cccc(C)c1C(O)c1ncc(-c2cccc(C(F)(F)F)c2)[nH]1 (stereo not given) | . | . | -60.7 | . | . | .
COc1c(C)cc(C(=O)C2CCCN(Cc3cnc(N4CCOCC4)s3)C2)cc1C (stereo not given) | . | / | . | . | . | ?
Cc1ccc(C(=O)NCC(c2ccco2)S(=O)(=O)c2ccccc2)cc1C (stereo not given) | . | . | / | . | ? | .
CCCCN(C)CCCNC(=O)C1CCN(c2nc3ccc(CC)cc3s2)CC1 | . | ? | / | 14µM | / | ?
CC1=CC(C)(C)Nc2ccc(OC(=O)C(C)N3C(=O)c4ccccc4C3=O)cc21 (stereo not given) | . | ? | . | . | / | 18µM
O=C(c1ccccc1)c1ccc(OCC(O)CNCc2cccc(Cl)c2)cc1 (stereo not given) | . | . | . | 11µM | . | ?
Cc1ccc(CC#N)c(-c2c(CC#N)ccc(C)c2C)c1C | . | / | . | . | . | .
CN1CCN(CC(=O)N2CCn3c4c(c5cc(C6CCCCC6)ccc53)CCCC42)CC1 (stereo not given) | . | ? | -65.3 | . | ? | ?
CCN1CCN(c2ncc(C(=O)Nc3cc(Cl)c(OC)cc3OC)c3ccccc23)CC1 | . | . | . | . | ? | .
CC(=O)c1ccc(N2CCN(CC(O)COC(c3ccccc3)c3ccccc3)CC2)cc1 (stereo not given) | . | ? | -69.2 | . | ? | ?
COc1cc2c(cc1OC)C(COc1cc(C)cc(C)c1)N(C(=O)C(C)(C)C)CC2 (stereo not given) | . | . | / | . | . | ?
SMILES | D3 ag | ATXN2 expr inh | D3 antag | HepG2 tox | ATXN viability | TGFb inhibitor
S=C(Nc1ccc(Nc2ccccc2)cc1)Nc1ccccn1 | . | . | -67.0 | . | . | ?
COc1ccc(Br)cc1CNc1ccc(O)cc1 | . | . | -66.4 | 12.6µM | . | ?
O=C(O)c1cccc(-c2nnn(Cc3ccccc3Cl)n2)c1 | . | 11µM | . | . | . | .
O=[N+]([O-])c1ccc(OCCCCN2CCc3ccccc3C2)cc1 | . | . | -102 | . | . | .
COc1ccc(OCCN2CCC(C(=O)NC(c3ccc(F)cc3)c3ccc4ccccc4n3)CC2)cc1 (stereo not given) | . | ? | -69.9 | 11.2µM | ? | 20µM
Cc1cccc(N2CCN(c3nc4ccc(C(=O)c5ccccc5)cc4n4cnnc34)CC2C)c1 (stereo not given) | . | / | / | . | / | .
Cc1cc(N=Nc2c(O)c3ccccc3[nH]c2=O)ccc1N=Nc1ccc(C(=O)N(C)C)cc1 | . | / | . | . | . | 13µM
Cc1ccc2nc(-c3ccccc3)cn2c1 | . | 5.01µM | . | . | . | .
CC(=O)Nc1cccc(C(=O)/C=C/c2ccc(C)cc2)c1 | . | . | . | 13µM | ? | ?
COc1ccc([N+](=O)[O-])cc1NC(=O)C(C)N1CCCC1 (stereo not given) | . | . | -62 | . | . | .
Cc1ccc(C(=O)C(C)OC(=O)c2cc3cc([N+](=O)[O-])ccc3oc2=O)cc1 (stereo not given) | . | . | -99 | . | ? | ?
CC(/C=N/NC(=O)c1cc(C(C)(C)C)[nH]n1)=C\c1ccccc1 | . | . | -54.1 | . | . | .
Cc1ccc(C)c(N2CCN(CCCNC(=O)Cn3cc4c(n3)CCCCC4)CC2)c1 | . | ? | -96 | . | ? | ?
CCOc1cc(/C=C2/C(=O)ON=C2C)ccc1OCc1ccccc1F | . | ? | . | 16µM | ? | ?
COc1ccc(C(NC(=O)C2CCN(C/C=C/c3ccc(OC(C)=O)c(OC)c3)CC2)c2ccccn2)cc1 (stereo not given) | . | . | . | . | . | .
CSc1ccc(/C=C2\C=Cc3ccccc32)cc1 | / | / | / | . | / | .
CC(NC(=O)c1cc2cc([N+](=O)[O-])ccc2oc1=O)C1CCCO1 (stereo not given) | . | . | . | . | ? | .
CCN1CCN(Cc2ccc(NC(=O)c3cc(NC(=O)c4cnnc5ccccc45)cc(OC)c3)cc2C(F)(F)F)CC1 | . | ? | ? | 17.8µM! | ? | ?
COc1ccc(OC)c(NC(=O)CCN2CCN(Cc3ccccc3)CC2)c1 | . | . | ? | . | . | .
COc1ccc(S(=O)(=O)N(CC(=O)NC(C)c2ccccc2)c2ccc(C)cc2)cc1OC (stereo not given) | . | ? | / | 22.4µM | 22.4µM | ?
COc1cc2cc(CNc3ccc(C)cc3)c(=O)n(CC(=O)Nc3ccc(F)cc3F)c2cc1OC | . | / | / | . | / | .
C=C1C(=CC=C2CCC[C@]3(C)[C@@H]([C@H](C)CCCC(C)(C)O)CC[C@@H]23)C[C@@H](O)C[C@@H]1O | / | . | / | / | / | /
COc1ccc(NS(=O)(=O)c2ccc(N/N=C(\C)c3ccncc3)c([N+](=O)[O-])c2)cc1 | . | . | -64.8 | . | . | ?

From PubChem BioAssay
